# A selection: hits, their analogues and other compounds. The true share with any hit is near 27%.
# CYP2C19 inh: blockers of cytochrome P450 2C19 activity – biochemical, luminescence, ADME assay, primary screen | CYP2C19 Supersomes, luciferin-H EGE luminescence, 30 min | 21% of 96,000 active | inhibition, % at 5 µM | P33261;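 active = CYP2C19 inhibition above a set limit at 5 µM in the primary screen, cut at about 50% in these data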;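 also: plate controls were negative control wells for no effect and 2.5 mM tranylcypromine positive control for full effect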
# Cav32 inh: Cav3.2 calcium influx blockers – cell-based, Fluo-4 calcium fluorescence, FDSS, MLSMR library, primary screen; 4% of 100,000 active; Cav3.2-expressing cells; active compounds read low; B-score at 10 µM; Voltage-dependent T-type calcium channel subunit alpha-1H (Homo sapiens), O95180;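 active = single-dose well whose peak fluorescence ratio is a statistical outlier from its plate by either plate-standardised score or position-corrected B-score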
# CYP2C9 inh: blockers of cytochrome P450 2C9 activity – biochemical, luminescence, ADME assay, primary screen | P11712 | CYP2C9 Supersomes, luciferin-H conversion | inhibition, % at 5 µM | 20% of 96,000 active;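 active = blocking of liver enzyme CYP2C9 beyond about 50% at 5 µM, limit read from the data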
# CYP2C19 activ: human CYP2C19 activators, primary screen, biochemical, luminescence. activation factor at 5 µM. AID 1025, 2008. recombinant CYP2C19, luciferin-H EGE luminescence; active compounds read high; 0 = fully inhibited enzyme, 1 = untreated enzyme. Cytochrome P450 2C19 (Homo sapiens), P33261. 96,000 tested, under 10 active;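 active = activation factor of at least 2 at 5 µM in the primary screen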;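 also: 0 = wells with 2.5 mM tranylcypromine and 1 = vehicle-only wells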
# CYP2C9 activ: human CYP2C9 activators, primary screen, biochemical, luminescence | recombinant CYP2C9, luciferin-H conversion; active compounds read high; factor 1 = untreated enzyme, 0 = blocked | activation factor at 5 µM | 1.4% of 96,000 active | AID 1024, 2008;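 active = activation factor of 2 or more for CYP2C9 at a 5 µM dose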;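 also: 0 = sulfaphenazole-blocked wells and 1 = vehicle-only wells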
# Starred values were filed as active, the others as inactive; · = no result given.
SMILES,CYP2C19 inh,Cav32 inh,CYP2C9 inh,CYP2C19 activ,CYP2C9 activ
O=C(O)CCC(=O)Nc1nc2nc(-c3ccccc3)cc(-c3ccccc3)n2n1,0,·,6,1,0.9
O=C(Nc1ccccc1)c1ccn[nH]1,0,0.054,1,1,1
COc1ccc(N2C(=O)c3ccc(NC(C)=O)cc3C2=O)cc1,12,0.56,55*,0.9,0.4
COc1ccccc1OCC(=O)Nc1ccc(C(N)=O)cc1,7,-0.071,19,0.9,0.8
O=C(Nn1cnnc1)c1cc2cc(Br)ccc2oc1=O,54*,1.4,38,0.5,0.6
CC(C)(C)C(=O)[C@@H]1[C@@H]2C(=O)N(Cc3ccccc3)C(=O)[C@@H]2[C@H]2c3ccccc3C=CN12,74*,-3.2,75*,0.3,0.2
Cc1cc2c(ncn2C(C)C)c(N)c1C,48,0.00076,-3,0.5,1
COc1ccc(OC)c(C(c2nnnn2Cc2ccccc2)N2CCN(C)CC2)c1 (stereo not drawn),12,0.056,4,0.9,1
CC1CCCCN1Cc1nc2ccccc2c(=O)[nH]1 (stereo not drawn),12,-0.31,10,0.9,0.9
CC1CCN(CC(=O)Nc2sc3c(c2C#N)CCC3)CC1,43,0.33,56*,0.6,0.4
O=C(Cn1c(CN2CCCCC2)nc2ccccc2c1=O)Nc1ccccc1,88*,0.68,41,0.1,0.6
CCOc1ncccc1C(=O)OCC(=O)Nc1cc(C)ccc1C,26,0.94,39,0.7,0.6
COc1cc(OC)cc(-c2cc3nc(C)c(CCC(=O)O)c(C)n3n2)c1,19,-0.48,24,0.8,0.8
CCC1CCCCN1c1nc(-c2cccc(OC)c2O)nc2ccccc12 (stereo not drawn),25,-1,83*,0.8,0.2
CCCS(=O)(=O)C(=C1NCCO1)S(=O)(=O)CCC,7,0.13,4,0.9,1
COc1ccc(OC(C)C(=O)N2CCC(C)CC2)cc1 (stereo not drawn),16,0.41,0,0.8,1
Cn1nnnc1SCC(=O)NCCCc1ccccc1,14,0.65,-15,0.9,1.2
CCC(C)NCCOCCOc1ccc(F)cc1 (stereo not drawn),-15,1.2,1,1.1,1
CC(C)(C)n1ncc2c(=O)n(CC(=O)NCc3ccccc3Cl)cnc21,-10,-2.6,-38,1.1,1.4
CCOC(=O)N1CCN(C(=O)c2ccc(Cl)c(S(=O)(=O)Nc3ccccc3)c2)CC1,35,2.4,80*,0.7,0.2
Cc1ccc(NC(=O)CSc2nc3ccccc3c3nc(CCc4c(C)n[nH]c4C)nn23)cc1F,-2,-1.2,56*,1,0.4
Cc1nn(-c2ccccc2)c2c1C(c1cccs1)C(C#N)=C(N)O2 (stereo not drawn),42,·,79*,0.6,0.2
Cc1cccc(NC(=O)c2ccc(N(C)C3CCCCC3)c([N+](=O)[O-])c2)n1,3,-3,20,1,0.8
O=C(O)c1n[nH]c2c1CCCC2,5,-0.88,-108,1,2.1*
CCN(CC)S(=O)(=O)c1cccc(C(=O)Nc2nc3cc4c(cc3s2)OCCO4)c1,38,-0.22,67*,0.6,0.3
SMILES,CYP2C19 inh,Cav32 inh,CYP2C9 inh,CYP2C19 activ,CYP2C9 activ
CCOC(=O)C1=C(N)OC2=C(C(=O)CCC2)C1c1ccco1 (stereo not drawn),19,2.2,16,0.8,0.8
COc1ccc(C(=O)Nc2nc3ccccc3[nH]2)cc1S(=O)(=O)N1CCCC1,8,0.71,14,0.9,0.9
NC(=O)N1OCC2COc3ccc4ccccc4c3C21 (stereo not drawn),5,0.065,-108,1,2.1*
O=C(CCCCCN1C(=O)c2ccccc2C1=O)NCCc1nc2ccccc2[nH]1,95*,-0.52,91*,0.1,0.1
CN(C)S(=O)(=O)c1cccc(C(=O)Nc2ccccc2Cl)c1,16,-0.001,40,0.8,0.6
CCOC(=O)c1nnn(-c2nonc2N)c1CNc1ccccc1,7,-0.95,53*,0.9,0.5
